Paper PMC7819943, “Rice protein-binding microarrays: a tool to detect cis-acting elements near promoter regions in rice”
The full ranking holds about 39,000 sequences; the median of “fluorescence intensity (a.u.)” is about 4,300, and the highest 2% start at about 39,000. Only a selection was taken, and the highest values are over-represented in it overall.

These sequences were tested against T1, OsSMF1 (Oryza sativa, UniProt Q6ZLB0 1-436) (assay: protein-binding microarray (RPBM); PBS, 2% BSA, 51.3 ng/ul salmon testes DNA, 50 uM zinc acetate, 200 nM TF, 25 C, 1 h; high values mean tight binding). Details: protein: recombinant; tags: N-terminal polyhistidine and DsRed monomer fusion (pET32a); chain copies: 2; label: CyDye5-dUTP incorporated in the synthesized complementary strand; 3' TTTTT single-stranded linker to array surface; dsDNA, one strand shown.
T1 sequence: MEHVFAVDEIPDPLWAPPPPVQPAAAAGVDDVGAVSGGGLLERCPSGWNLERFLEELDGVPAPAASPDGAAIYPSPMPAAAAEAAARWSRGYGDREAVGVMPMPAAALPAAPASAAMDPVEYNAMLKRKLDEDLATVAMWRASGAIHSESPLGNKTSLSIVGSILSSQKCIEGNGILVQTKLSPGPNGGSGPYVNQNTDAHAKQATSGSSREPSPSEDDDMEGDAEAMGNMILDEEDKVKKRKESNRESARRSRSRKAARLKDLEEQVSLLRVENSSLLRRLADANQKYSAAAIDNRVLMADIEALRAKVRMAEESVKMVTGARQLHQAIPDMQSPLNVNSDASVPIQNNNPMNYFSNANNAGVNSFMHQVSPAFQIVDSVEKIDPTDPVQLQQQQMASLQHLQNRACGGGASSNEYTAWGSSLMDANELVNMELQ
How it was run: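 Using Ni–NTA, transcription factors fused N-terminally to polyhistidine and DsRed were purified after expression in E. coli BL21-CodonPlus. These were incubated at 200 nM with a blocked, double-stranded custom Agilent array for 1 h at 25 °C in a buffer containing 50 µM zinc acetate, and the array was washed. The binding signal is per-feature fluorescence intensity (arbitrary units) on an Axon 4000B scanner.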

Sequence | binding signal
AAAATTTAATACGACGAATGTTCAAACGGTGCAAGCAAAACGGAGTCACCTAGTGCAG | 45000 fluorescence intensity (a.u.)
CGCTGCTGAGTGCTGACTCCTTCGCCCTCCTCCTCACTTTCGGAGTCACCTAGTGCAG | 7650 fluorescence intensity (a.u.)
CCACCGCCGCCACACAGTCCGCTTCGGTTCCCCGTTTCCGCGGAGTCACCTAGTGCAG | 65500 fluorescence intensity (a.u.)
ATCTTAAATACTACTAGAAATTAACGGAGACTAAGGCTTGCGGAGTCACCTAGTGCAG | 26500 fluorescence intensity (a.u.)
CAAGGGAGCTGGTAACACTCATCATTTCCGTTCTTCAAATCGGAGTCACCTAGTGCAG | 3250 fluorescence intensity (a.u.)
TGTGATTGTATTGGTTACTAGAGTAGTATTTAGTAGAGATCGGAGTCACCTAGTGCAG | 42200 fluorescence intensity (a.u.)
TCTCCCTCTACCTCGACGTCATCAACCTCTTCCTCTCCCTCGGAGTCACCTAGTGCAG | 11000 fluorescence intensity (a.u.)
GACGTGATAAAGAAGTTCAGATTTAGAAATAAATTTGAAGCGGAGTCACCTAGTGCAG | 3820 fluorescence intensity (a.u.)
TTAGATGAAACCACGATTTGTCAAAATGCATCCAAAACTTCGGAGTCACCTAGTGCAG | 43100 fluorescence intensity (a.u.)
ATTGGTATGGTATATTCATACCATAACATAAGAACAATAACGGAGTCACCTAGTGCAG | 21200 fluorescence intensity (a.u.)
AATTGCTATGGTTACACCCGGCCGAAGCAAAGTCACCACTCGGAGTCACCTAGTGCAG | 3520 fluorescence intensity (a.u.)
GAGCTCCGCCAGTACGAGTACAGACCCAGCTTCGCCGGCGCGGAGTCACCTAGTGCAG | 3580 fluorescence intensity (a.u.)
GTGTGTGTATGACAGGTGGGACCATATATTAATAGTGTAGCGGAGTCACCTAGTGCAG | 3480 fluorescence intensity (a.u.)
TTATTGGTGGATGCCTCTGAGTCGGATGTGGGTCGTACAACGGAGTCACCTAGTGCAG | 3660 fluorescence intensity (a.u.)
CAGTTGACAAATGACAACCGGCACGTTTGCAACATGCAAGCGGAGTCACCTAGTGCAG | 3220 fluorescence intensity (a.u.)
GGCGTTCTGCCGCCTGGCGCCGCTCGTCACGTACGAGGACCGGAGTCACCTAGTGCAG | 3350 fluorescence intensity (a.u.)
TCGGCGGCGAACTTCCCCGCCGACGTGCCAGATCTCAAACCGGAGTCACCTAGTGCAG | 4610 fluorescence intensity (a.u.)
TACCTCTTCAGTACAGCTGCAGCTGCTGACTGCTCACTACCGGAGTCACCTAGTGCAG | 4340 fluorescence intensity (a.u.)
GTAGTCGTAATGTCATCGTCATCGACATCGATGTGTTGCTCGGAGTCACCTAGTGCAG | 4940 fluorescence intensity (a.u.)
GTATTGTGTGTATTTATACATCATGAAAGAATAGAATAAACGGAGTCACCTAGTGCAG | 28600 fluorescence intensity (a.u.)
GACTTGATTACCACGCGTATACTATATAGGACAAAATTGCCGGAGTCACCTAGTGCAG | 3190 fluorescence intensity (a.u.)
GCCTAGCCAGGATCGCCGCCGGCGGCGCCGCCGAGTCACACGGAGTCACCTAGTGCAG | 33100 fluorescence intensity (a.u.)

Sequence | binding signal
ACAGGCGAGGGTGGAACCCCGCGTGGCGAGAGCGTTGCGGCGGAGTCACCTAGTGCAG | 4270 fluorescence intensity (a.u.)
CCGTCGCCGCCAAGCATCGAGCCGCCGGCCACAGCAGCCGCGGAGTCACCTAGTGCAG | 42100 fluorescence intensity (a.u.)
TGGCCATCGCCTACGGTGAGCAGTCATCGTCGTCCATCCGCGGAGTCACCTAGTGCAG | 4090 fluorescence intensity (a.u.)
TTACACGTTAAGAAAGTGCTAAGTAAACAAGACTGCCTGACGGAGTCACCTAGTGCAG | 17700 fluorescence intensity (a.u.)
GGATTGGCGACTCGACGTTGACAACATGACATATGAGGTACGGAGTCACCTAGTGCAG | 4210 fluorescence intensity (a.u.)
CCCGAGAGCGAACGGCCGTCTGCCACGTCATTTTCGCCGCCGGAGTCACCTAGTGCAG | 29700 fluorescence intensity (a.u.)
AGAGGTTCAAACTGTATATGTTCTAGACCATTCACAAGCTCGGAGTCACCTAGTGCAG | 64100 fluorescence intensity (a.u.)
GCTACATTTTCGTCGACGTACGTCAGTGACACATGAACTACGGAGTCACCTAGTGCAG | 4800 fluorescence intensity (a.u.)
TTAATGATTTTATTTGAATGGATCAGGGTCCAATTTGCTGCGGAGTCACCTAGTGCAG | 55800 fluorescence intensity (a.u.)
TACACACCATAATTGAAGTATTGAGTCACACATAATTGAACGGAGTCACCTAGTGCAG | 3220 fluorescence intensity (a.u.)
AAGCTAACTTGTGTTGCCTACACAAGTACTAAAATGGCATCGGAGTCACCTAGTGCAG | 63600 fluorescence intensity (a.u.)
CACCCGCACCCGCCCGCACGGCCGCGCCCGCGTCACCACCCGGAGTCACCTAGTGCAG | 6150 fluorescence intensity (a.u.)
CGGTTTTAGCTGACGTGGCGCCTACGTGGCAAAGTTGACCCGGAGTCACCTAGTGCAG | 44700 fluorescence intensity (a.u.)
GAGCCTTACCGGCTCAGACTTGGCATGACGTGGACGTACACGGAGTCACCTAGTGCAG | 22500 fluorescence intensity (a.u.)
TTCCATTTCTTCCCCTCGCCAAGGCGAGGCCGCGAGAGGGCGGAGTCACCTAGTGCAG | 9040 fluorescence intensity (a.u.)
TGCCACGTCAGCGAAAACCACCATCTAAACCACCGCCATGCGGAGTCACCTAGTGCAG | 7960 fluorescence intensity (a.u.)
CCAATTCACTCCACCATACTGTTGGCACCTATGATAGAACCGGAGTCACCTAGTGCAG | 3430 fluorescence intensity (a.u.)
AAATGGATGATAAGTATAATTACTTAGAGCAAGTTTAATACGGAGTCACCTAGTGCAG | 65500 fluorescence intensity (a.u.)
TGTGTTCTCAATTTTGCGTGTTCTCAATGACACGTGAACACGGAGTCACCTAGTGCAG | 5630 fluorescence intensity (a.u.)
ACACTGCCACGTCAGCGCCACGTTAGCAAAACCGTCCTCCCGGAGTCACCTAGTGCAG | 35500 fluorescence intensity (a.u.)
AGCTGGTGATGAGCAGCGTCACCAATTCTTCCTGGACGCCCGGAGTCACCTAGTGCAG | 4190 fluorescence intensity (a.u.)
